We go through 45 sequences from article PMC7819943, “Rice protein-binding microarrays: a tool to detect cis-acting elements near promoter regions in rice”.

Over roughly 68,000 sequences, “fluorescence intensity (a.u.)” has its median near 9,100; the highest 2% begin near 16,000. The list comes from a sample in which the highest values are over-represented; it also holds similar and randomly drawn sequences.

The assay deals with OsWRKY34 (Oryza sativa, UniProt Q0JBA9 1-250). Description: protein-binding microarray (RPBM); PBS, 2% BSA, 51.3 ng/ul salmon testes DNA, 50 uM zinc acetate, 200 nM TF, 25 C, 1 h; high values mean tight binding. The note with it: protein: recombinant; tags: N-terminal polyhistidine and DsRed monomer fusion (pET32a); label: CyDye5-dUTP incorporated in the synthesized complementary strand; 3' TTTTT single-stranded linker to array surface; dsDNA, one strand shown. The method in brief: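 Transcription factors were made in E. coli BL21-CodonPlus as N-terminal fusions to a polyhistidine tag and DsRed, then purified on Ni–NTA. After primer extension with Cy5-dUTP and blocking with 2% BSA, a custom Agilent array was exposed for 1 h at 25 °C to 200 nM protein in PBS, 2% BSA, salmon testes DNA and 50 µM zinc acetate. Washed arrays were scanned on an Axon 4000B, and the binding signal is per-feature fluorescence intensity in arbitrary units.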
Chain of OsWRKY34 (Q0JBA9 entry or part of it): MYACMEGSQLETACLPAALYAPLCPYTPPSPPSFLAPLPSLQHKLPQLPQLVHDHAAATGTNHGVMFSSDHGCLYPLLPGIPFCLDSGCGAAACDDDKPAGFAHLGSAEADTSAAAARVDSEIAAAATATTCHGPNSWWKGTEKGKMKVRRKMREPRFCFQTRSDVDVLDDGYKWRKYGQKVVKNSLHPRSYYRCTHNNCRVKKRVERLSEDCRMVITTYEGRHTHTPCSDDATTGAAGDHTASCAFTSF
On to “ATTCTGTATTTATTGTTTGCTGCATTCAGTTTGATTGGTTCGGAGTCACCTAGTGCAG”, for which the binding signal was 13900 fluorescence intensity (a.u.). As for “TTCCTCTACATTCTACGTCCGGTTGGATTTTGCATGCGATCGGAGTCACCTAGTGCAG”, the binding signal is 8640 fluorescence intensity (a.u.). For “AAAATCTCCTACTAGCTCACTTCACAATGGATCAAACAAACGGAGTCACCTAGTGCAG” the value was 8230 fluorescence intensity (a.u.); for “CGTTGACTTTTTATCAAATGTTTGACCGTTCGTCTTATTTCGGAGTCACCTAGTGCAG”, 28900 fluorescence intensity (a.u.). Consider “CGAGTCGAGCTTTTCTTTCTTTGGTTGGTTGGTTGGTGTTCGGAGTCACCTAGTGCAG”, for which the binding signal was 19600 fluorescence intensity (a.u.). For “GCCCGCGCCGTCTACCAGGACGCCGACGTCTACCTCCTCGCGGAGTCACCTAGTGCAG” the value was 8470 fluorescence intensity (a.u.). For the sequence “TTGGGTTGGGTCTTGGGTTTGGTGGTTTGAATTTGGTGTGCGGAGTCACCTAGTGCAG”, the binding signal is 13100 fluorescence intensity (a.u.).

For “TTGGTGGCCTTTTCTCCCTTTTTTGCATGTGCTTTGCTCTCGGAGTCACCTAGTGCAG”, the binding signal is 14100 fluorescence intensity (a.u.). On to “CTCCAACCTAACCCCTGCCTGCCTGCATCAACCATATATGCGGAGTCACCTAGTGCAG”, for which the binding signal is 8720 fluorescence intensity (a.u.). Regarding “AGCACATATTTGACCGTTCGTCTTATTCAAAAACTTTTATCGGAGTCACCTAGTGCAG”, the binding signal is 8540 fluorescence intensity (a.u.).

As for “AAAAAGTCAACGGCGTCAAACATTTAGGGATGGAGGGAGTCGGAGTCACCTAGTGCAG”, the binding signal is 8190 fluorescence intensity (a.u.). Regarding “GTGCTTGTGTGGCGCGTGTGCTTGTCACAGACTCTGCTCCCGGAGTCACCTAGTGCAG”, the binding signal is 8660 fluorescence intensity (a.u.). With “CCCTTTCACATGTCACCTCTGACCCACAAACAAACCCTTTCGGAGTCACCTAGTGCAG”, the binding signal is 8210 fluorescence intensity (a.u.). For “ATTTATAGAGGTTGGGTGTGCATGTGTGGTGAGCATATTTCGGAGTCACCTAGTGCAG”, the binding signal was 8820 fluorescence intensity (a.u.). “CTCGTCGTCGCCTCCGCTCCTTGCGCCATCTCGCGGCGCCCGGAGTCACCTAGTGCAG”: the binding signal is 9480 fluorescence intensity (a.u.).

With “TCCACATCATCCGACCAACTCTACCAGCCATTCCACCCGCCGGAGTCACCTAGTGCAG”, the binding signal is 9160 fluorescence intensity (a.u.). With “GACTTTTTTAAACATATTTGACCGTTCGTTTTATTCAAAACGGAGTCACCTAGTGCAG”, the binding signal is 8190 fluorescence intensity (a.u.). In the case of “TGTGCCAGTTGTTAGTCATGATCTTCCTGATGTGTCATCCCGGAGTCACCTAGTGCAG”, the binding signal was 8080 fluorescence intensity (a.u.). Consider “TAGCATGACCTTTCACCCATACATATGAGCTACTTCTCTTCGGAGTCACCTAGTGCAG”, for which the binding signal was 9280 fluorescence intensity (a.u.).

In the case of “CGACAGTTTCCTTTTTCGCGACCACTTCCGATCTCCTAAACGGAGTCACCTAGTGCAG”, the binding signal is 17000 fluorescence intensity (a.u.). Turning to “GTAGCATGCTTCTATCCTGTCCCGGTGTTTGTCGTACATTCGGAGTCACCTAGTGCAG”, the binding signal is 10200 fluorescence intensity (a.u.). Regarding “ATTTGGGGTTTGGATACTTGAACTTTATTTTGACTTCTGACGGAGTCACCTAGTGCAG”, the binding signal is 14000 fluorescence intensity (a.u.).

For “CTCCGTTATCGTTTGACTTTCTTTTCATTAATATTTTAAACGGAGTCACCTAGTGCAG”, the binding signal is 15600 fluorescence intensity (a.u.). As for “AGTTTTGCACTGTTTATGTCTCACGTTTGACCGTTCGTTTCGGAGTCACCTAGTGCAG”, the binding signal was 11400 fluorescence intensity (a.u.). To “ATATACATAAGCTTCTCGTGCACACACAAACTAACATAAACGGAGTCACCTAGTGCAG” belongs 8610 fluorescence intensity (a.u.); to “CCTCCTCTCCCTTTTCTGCTGTTTCTCTCTCTCACACACTCGGAGTCACCTAGTGCAG”, 8470 fluorescence intensity (a.u.); to “GGTTAGGTGGCATTTGAATTTAAAACGTATATGTGGACTCCGGAGTCACCTAGTGCAG”, 13900 fluorescence intensity (a.u.).

Take “CAAGATGGGTCGGGTTGGGTGGGGTTACTCGCACTAGCACCGGAGTCACCTAGTGCAG”: the binding signal is 22300 fluorescence intensity (a.u.). To “ATATATATATATATATATATATATATATATACACACACACCGGAGTCACCTAGTGCAG” belongs 22200 fluorescence intensity (a.u.); to “TTTAATGTATGACACCGTTGACTTTTTAACCAACGTTTGACGGAGTCACCTAGTGCAG”, 36300 fluorescence intensity (a.u.); to “ACAATGTGACCCTATGTACAATTTACTCATATATTTTTATCGGAGTCACCTAGTGCAG”, 9570 fluorescence intensity (a.u.). For “GATGCCATTTTTAAACAATTCCATGCCTTGTTTCCATTTCCGGAGTCACCTAGTGCAG”, the binding signal is 13400 fluorescence intensity (a.u.).

Take “ATTTGGTTTTATATGTTTGTGGAGTGATATATTTCGTATTCGGAGTCACCTAGTGCAG”: the binding signal is 8350 fluorescence intensity (a.u.). To “CTATCGTCATCCTCGCGATCGCCGCATTCATCCATCCACTCGGAGTCACCTAGTGCAG” belongs 12800 fluorescence intensity (a.u.). With “TTTGTCCTGGGCTTCTTTCGGCCCAATCTCTCTCCCGTCGCGGAGTCACCTAGTGCAG”, the binding signal was 11100 fluorescence intensity (a.u.). For “ACTGTTTATAGGGTAGGGGTAAGGTTGTGTTCATATAGGTCGGAGTCACCTAGTGCAG” the value was 11700 fluorescence intensity (a.u.).

On to “GGGTGCTGGGGCTTTGGCTGCCTTGACTTGGATTGCCTTCCGGAGTCACCTAGTGCAG”, for which the binding signal was 8640 fluorescence intensity (a.u.). Turning to “GGTGCGGCGGTGGGCGGCATGGAGATGGGGAGAGGAGGCGCGGAGTCACCTAGTGCAG”, the binding signal is 10600 fluorescence intensity (a.u.). Consider “GGGTGGGTGGGGCGGTGCTTTCCTGGAGATGGGAGAGTGGCGGAGTCACCTAGTGCAG”, for which the binding signal was 23000 fluorescence intensity (a.u.).

For the sequence “TCCGGGCTGGGTGGGTGGGGTGGGGATGGAGCTTGCCTGGCGGAGTCACCTAGTGCAG”, the binding signal is 24100 fluorescence intensity (a.u.). With “TCGGAGTGGGGAGATGGTGTCGGGGTGCTGGGTTTCCGGGCGGAGTCACCTAGTGCAG”, the binding signal is 13100 fluorescence intensity (a.u.). Regarding “GGGTGGGGTGGGCCTGGGCTGATGCATGTTTGGCGCTTAGCGGAGTCACCTAGTGCAG”, the binding signal is 21200 fluorescence intensity (a.u.). To “TCTCCTGGTTTTGTGTGTTAGCGCTGTCAGTGTGTGGGTGCGGAGTCACCTAGTGCAG” belongs 8120 fluorescence intensity (a.u.); to “CTGGGGTTGGCCTGGGCTGATATATGTTTGGCGCTCAAAACGGAGTCACCTAGTGCAG”, 11100 fluorescence intensity (a.u.); to “TGGGGATGGAGCTTGCCTGGGTGGTGGTGAGGGCGCAGTTCGGAGTCACCTAGTGCAG”, 8680 fluorescence intensity (a.u.).
